# Assay results from the OligoGym collection.
# Target: C14orf149
# Assay: pooled miR-30 sensor sort-seq; sequence = guide strand
# Conditions: shRNA
# Note: reference of the scale not given here.
row,Sequence,sensor-assay potency score (higher = more potent)
1,TTCCCTGTGAATACTGAGCCAG,-0.697
2,TCATCTTCTATTATAAAGCTTG,-0.499
3,ATGTCCAGGAACATCCACCATG,-1.62

# Target: C14orf181
# Assay: as above
# Conditions: shRNA
row,Sequence,sensor-assay potency score (higher = more potent)
1,TTCGGTTTTGTGCAAGGGGGAA,-0.823
2,TAACCCTTCGCTGACCCGGCGT,-0.821
3,AAAGTCTTCGGAGTGAAGGAGG,-0.89
4,TTTAGCTTGGAGGTGGTGGTGG,0.0381
5,TTCGGAGTGAAGGAGGCGCTGC,-1.09
6,AGGTATTTTAGCTTGGAGGTGG,-1.31
7,TTAGCTTGGAGGTGGTGGTGGG,-0.365
8,TTCGCCTGGAGCGCGTCCCTTC,-1.3
9,TAGCTTGGAGGTGGTGGTGGGG,-0.69
10,TGCACTGCCGCTTCCGACCGGG,-0.747
11,TATTTTAGCTTGGAGGTGGTGG,-0.309
12,AAAGTGAAAGTCTTCGGAGTGA,0.018

# Target: C15orf39
# Assay: as above
# Conditions: shRNA
row,Sequence,sensor-assay potency score (higher = more potent)
1,TACACAGTCGCGCCACTGCAGG,-1.54
2,TGGTGCTTCTGTGTCTATCTTT,-0.327
3,TTGTCCTGACCTTCACTGGTGG,-0.545
4,TAGAGAGAGAGGTCATCCCGGG,-0.132
5,TTGTCAATGACAGGCATTGGTG,-1.34
6,ATAAGGAAAACTCAGTGTCTGG,-1.35
7,TACCGGTAGAGTACAAGGGTGG,-0.811
8,TTCAGCATGCGTGAGGTGCAGC,-0.396
9,TTTGTCCTGACCTTCACTGGTG,-0.221
10,TGGAGCTTCTCTTTCCTGCAGC,-0.965
11,ATAGAGAGAGAGGTCATCCCGG,-0.641

# Target: C15orf42
# Assay: as above
# Conditions: shRNA
row,Sequence,sensor-assay potency score (higher = more potent)
1,TTTAGGAACATTTTAACGGTTG,-0.0807
2,TTCAATTTGTCGAAGATTCTGT,0.525
3,TTCTTGATGAGCTATAGTGGAT,-1.03
4,TTAGTGATCTCTTTGAAGGGGA,0.326
5,TTCAACATCTTTAAGGAACGGC,0.686
6,TAGGTTTAGAACTTCTTAGTGT,0.687
7,TTTACTCTTACTAACTTCTGAA,0.249
8,TACAACATGATTTCTCCTGTGG,0.642
9,TTGATTTACAAGACAATAGGAG,0.136
10,TTCATCTTCTGTCTCACTGGAG,0.162
11,TTGGTCTGACTTATCTTGCTGG,-0.193
12,TATACTATCCACAACATCTGAG,0.285
